Outcome and AC50 data for 5 compounds are collected here from PubChem BioAssay (EPA / NIEHS).

Molecules are shown by their SMILES. Results filed as inconclusive are left out. The source made the active and inactive calls. Rule for the calls, unless noted: active = hit-call score of the fitted dose curve at least 0.9, where 1 is the maximum; inactive = score below 0.9.

The target in assay [1] is Glucocorticoid receptor (Homo sapiens) (UniProt P04150). As to the kind of experiment: ATG_GR_TRANS: Attagene TRANS-FACTORIAL HepG2 Assay for human Glucocorticoid Receptor (GR) (AID 2282978; active = hit-call score of the fitted dose curve at least 0.9, where 1 is the maximum;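 note: activators score as hits since higher reporter transcript over DMSO is fitted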). As to conditions: HepG2 Attagene TRANS GR reporter, mRNA transcription. The method in brief: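 Fluorescent capillary-electrophoresis quantitation of reporter mRNA is the readout, taken 24 h after dosing human HepG2 cells carrying transiently transfected GAL4-UAS reporter units activated by chimeric NR-GAL4 fusions; activity scored as induction over DMSO.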
Chain of Glucocorticoid receptor (Homo sapiens) (P04150 whole entry, looked up, the tested form may be a part): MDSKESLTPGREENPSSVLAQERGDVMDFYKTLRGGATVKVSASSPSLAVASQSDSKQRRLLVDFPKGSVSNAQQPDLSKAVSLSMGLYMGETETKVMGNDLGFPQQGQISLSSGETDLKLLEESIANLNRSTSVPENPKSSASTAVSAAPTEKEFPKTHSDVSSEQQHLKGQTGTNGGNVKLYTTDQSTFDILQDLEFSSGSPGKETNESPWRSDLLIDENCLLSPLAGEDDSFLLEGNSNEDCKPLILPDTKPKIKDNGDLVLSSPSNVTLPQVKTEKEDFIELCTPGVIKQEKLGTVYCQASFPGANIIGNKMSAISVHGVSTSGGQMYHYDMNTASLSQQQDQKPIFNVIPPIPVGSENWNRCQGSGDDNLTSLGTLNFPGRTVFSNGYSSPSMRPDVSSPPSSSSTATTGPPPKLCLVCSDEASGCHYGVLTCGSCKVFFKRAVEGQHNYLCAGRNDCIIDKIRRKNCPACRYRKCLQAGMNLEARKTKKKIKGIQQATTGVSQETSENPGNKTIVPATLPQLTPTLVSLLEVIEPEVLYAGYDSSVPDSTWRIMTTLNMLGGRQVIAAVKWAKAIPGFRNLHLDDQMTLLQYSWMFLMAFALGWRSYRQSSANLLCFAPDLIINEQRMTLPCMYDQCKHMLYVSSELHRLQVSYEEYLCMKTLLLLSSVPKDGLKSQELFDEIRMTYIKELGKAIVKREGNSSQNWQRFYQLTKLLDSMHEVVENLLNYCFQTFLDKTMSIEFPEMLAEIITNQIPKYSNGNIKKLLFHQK

For assay [2], the target named is Bile acid receptor (Homo sapiens) (UniProt Q96RI1). As to the kind of experiment: ATG_FXR_TRANS: Attagene TRANS-FACTORIAL HepG2 Assay for Farnesoid X Receptor (FXR) (AID 2282979; active = hit-call score of the fitted dose curve at least 0.9, where 1 is the maximum;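 note: hits raise reporter mRNA above DMSO so AC50 marks FXR activation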). As to conditions: HepG2 Attagene TRANS FXR-GAL4 reporter transcription. The method in brief: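 Chimeric FXR-GAL4 activity in transiently transfected human HepG2 liver cells is scored as induction of reporter mRNA after 24 h of dosing. Detection uses RT-PCR with fluorescent labelling and capillary electrophoresis, with DMSO serving as baseline.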
Chain of Bile acid receptor (Homo sapiens) (Q96RI1 whole entry, looked up, the tested form may be a part): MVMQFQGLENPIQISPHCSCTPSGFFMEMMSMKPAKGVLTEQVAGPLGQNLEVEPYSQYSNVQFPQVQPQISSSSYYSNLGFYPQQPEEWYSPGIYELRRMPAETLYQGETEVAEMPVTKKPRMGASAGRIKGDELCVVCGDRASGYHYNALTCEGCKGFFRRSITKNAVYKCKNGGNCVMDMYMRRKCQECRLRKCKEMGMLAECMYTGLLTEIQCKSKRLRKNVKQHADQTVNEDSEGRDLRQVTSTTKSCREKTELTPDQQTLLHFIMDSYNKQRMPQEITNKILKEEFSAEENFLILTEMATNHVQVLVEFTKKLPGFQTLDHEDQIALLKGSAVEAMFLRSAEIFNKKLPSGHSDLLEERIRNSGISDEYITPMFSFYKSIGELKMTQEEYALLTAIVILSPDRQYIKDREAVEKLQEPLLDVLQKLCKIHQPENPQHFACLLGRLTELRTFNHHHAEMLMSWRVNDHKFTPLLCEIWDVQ

The target of assay [3] is Oxysterols receptor LXR-beta (Homo sapiens) (UniProt P55055). The assay can be described thus: ATG_LXRb_TRANS: Attagene TRANS-FACTORIAL HepG2 Assay for human Liver X Receptor beta (LXRb) (AID 2282981; active = hit-call score of the fitted dose curve at least 0.9, where 1 is the maximum). As to conditions: HepG2 Attagene TRANS GAL4-LXRb reporter, mRNA. The method in brief:
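HepG2 cells transiently transfected with multiple reporter transcription units carrying chimeric NR-Gal4 proteins acting on GAL4-UAS reporters; compound exposure 24 h. Reporter mRNA quantified by RT-PCR, 6-FAM labelling, HpaI digestion and capillary electrophoresis; gain of signal versus DMSO.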

Assay [4] has as its target Hepatocyte nuclear factor 4-alpha (Homo sapiens) (UniProt P41235). As to the kind of experiment: ATG_HNF4a_TRANS: Attagene TRANS-FACTORIAL HepG2 Assay for human Hepatocyte Nuclear Factor 4 alpha (HNF4a) (AID 2282982; active = hit-call score of the fitted dose curve at least 0.9, where 1 is the maximum). As to conditions: HepG2 HNF4a transactivation reporter, mRNA readout. In outline: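 HepG2 cells transiently transfected with multiplexed GAL4-UAS reporter units responsive to chimeric NR-GAL4 proteins; compound exposure 24 h. Reporter mRNA quantified by RT-PCR, 6-FAM labelling, HpaI digestion and capillary electrophoresis; gain of signal versus DMSO baseline.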

Assay [5] can be described thus: ATG_M_06_TRANS: Attagene TRANS-FACTORIAL HepG2 Assay for M06 Transcription Factor (Internal Marker) (AID 2282983; active = hit-call score of the fitted dose curve at least 0.9, where 1 is the maximum). The note with it: HepG2 Attagene TRANS M06 internal marker reporter. The method in brief: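 Measured by capillary electrophoresis of fluorescently labelled RT-PCR products, this endpoint reflects reporter mRNA in HepG2 cells harbouring exogenous NR-GAL4 reporter constructs after 24 h exposure, with DMSO as baseline.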

The target of assay [6] is Nuclear receptor subfamily 4 group A member 2 (Homo sapiens) (UniProt P43354). As to the kind of experiment: ATG_NURR1_TRANS: Attagene TRANS-FACTORIAL HepG2 Assay for human Nuclear Receptor Related Protein 1 (NURR1) (AID 2282985; active = hit-call score of the fitted dose curve at least 0.9, where 1 is the maximum). The note with it: HepG2 Attagene TRANS reporter, mRNA readout. The method in brief:
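HepG2 cells transiently transfected with GAL4-UAS reporter units and chimeric NR-Gal4 constructs; chemical exposure 24 h. Reporter mRNA quantified by RT-PCR, fluorescent labelling and capillary electrophoresis; gain of signal fitted relative to DMSO baseline.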

In assay [7] the target is Transcriptional activator Myb (Homo sapiens) (UniProt P10242). The assay can be described thus: ATG_Myb_CIS: Attagene CIS-FACTORIAL HepG2 Assay for human Myeloblastosis (Myb) Proto-Oncogene Transcription Factor (AID 2282986). As to conditions: HepG2 Attagene CIS-FACTORIAL Myb reporter transcription; actives raise or lower the signal. The method in brief: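 Reporter transcript levels, quantified by fluorescent RT-PCR and capillary electrophoresis, serve as the read-out. Transfected HepG2 cells carrying cis-promoter reporter units are dosed for 24 hours, and curves are fitted bidirectionally against DMSO controls.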
Chain of Transcriptional activator Myb (Homo sapiens) (P10242 whole entry, looked up): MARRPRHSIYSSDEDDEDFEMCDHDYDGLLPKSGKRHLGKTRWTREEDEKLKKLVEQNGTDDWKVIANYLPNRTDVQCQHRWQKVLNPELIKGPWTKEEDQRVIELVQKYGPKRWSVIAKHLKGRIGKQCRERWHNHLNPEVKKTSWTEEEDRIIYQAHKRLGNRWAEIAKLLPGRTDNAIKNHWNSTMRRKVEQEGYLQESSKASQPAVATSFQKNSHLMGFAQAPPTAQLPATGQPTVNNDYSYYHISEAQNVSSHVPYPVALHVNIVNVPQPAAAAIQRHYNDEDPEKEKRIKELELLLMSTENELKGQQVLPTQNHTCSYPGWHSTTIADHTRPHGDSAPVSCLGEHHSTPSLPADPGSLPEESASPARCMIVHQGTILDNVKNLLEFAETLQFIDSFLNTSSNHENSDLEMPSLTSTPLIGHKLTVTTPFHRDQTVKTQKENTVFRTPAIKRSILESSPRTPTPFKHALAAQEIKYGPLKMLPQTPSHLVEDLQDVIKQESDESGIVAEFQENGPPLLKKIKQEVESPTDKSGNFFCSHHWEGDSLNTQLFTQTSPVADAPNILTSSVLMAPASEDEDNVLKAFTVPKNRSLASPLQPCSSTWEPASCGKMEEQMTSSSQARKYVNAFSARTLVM

Assay [8] has as its target Nuclear respiratory factor 1 (Homo sapiens) (UniProt Q16656). The assay can be described thus: ATG_NRF1_CIS: Attagene CIS-FACTORIAL HepG2 Assay for human Nuclear Respiratory Factor 1 (NRF1) Orphan Gene (AID 2282987). As to conditions: HepG2 NRF1 cis-element reporter, Attagene multiplex; actives raise or lower the signal. In outline: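 Multiplexed cis-reporter assay, HepG2 cells, 24 h treatment. Total RNA → oligo(dT) RT → PCR with reporter-specific primers → 6-FAM primer extension → HpaI cut → CE. Bidirectional fit vs DMSO.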

The nature of assay [9]: ATG_NFI_CIS: Attagene CIS-FACTORIAL HepG2 Assay for human Nuclear Factor I (NFI) (AID 2282989). The note with it: HepG2 cis-regulatory reporter, NFI response element transcription; actives raise or lower the signal. The method in brief: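 Transfected HepG2 liver cells, exposed 24 h, supplied total RNA for oligo(dT) reverse transcription and reporter-specific PCR. Labelled, HpaI-cut fragments were sized by capillary electrophoresis; DMSO set the baseline for bidirectional fitting.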

Assay [10] concerns the target Myc proto-oncogene protein (Homo sapiens) (UniProt P01106). The assay can be described thus: ATG_Myc_CIS: Attagene CIS-FACTORIAL HepG2 Assay for human Myelocytomatosis (Myc) Proto-Oncogene Transcription Factor (AID 2282990). As to conditions: HepG2, Attagene cis-reporter transcription factor activity; actives raise or lower the signal. The method in brief: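 Multiplexed cis-reporter transcription in HepG2 cells after 24 h chemical treatment. Reporter mRNA measured by RT-PCR and capillary electrophoresis fluorescence; activity fitted bidirectionally against DMSO control.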

Assay [11] in a line: ATG_NF_kB_CIS: Attagene CIS-FACTORIAL HepG2 Assay for human Nuclear Factor Kappa B (NF-kB) (AID 2282991). As to conditions: HepG2 Attagene cis-factorial NF-kB reporter mRNA; actives raise or lower the signal. In outline: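 Transient MRTU transfection of human HepG2 liver cells → 24 h chemical exposure → total RNA, oligo(dT) RT → PCR, 6-FAM primer extension, HpaI digest 2 h 37 C → CE fragment analysis. Bidirectional fitting, DMSO negative control.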

Assay [12] is described as follows: ATG_NRF2_ARE_CIS: Attagene CIS-FACTORIAL HepG2 Assay for human Nuclear Factor Erythroid 2 Related Factor 2 (NFR2) response to Antioxidant Response Elements (ARE) (AID 2282992). As to conditions: HepG2 Attagene ARE/NRF2 reporter, transcription factor activity; actives raise or lower the signal. In outline:
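Cis-factorial assay: transfected HepG2 reporter library, 24 h dosing, mRNA readout via RT-PCR/CE; DMSO-referenced bidirectional analysis.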

The nature of assay [13]: ATG_Oct_MLP_CIS: Attagene CIS-FACTORIAL HepG2 Assay for human Octamer-Binding Transcription Factor (Oct) (AID 2282993). As to conditions: HepG2 Attagene cis-factorial Oct reporter, mRNA; actives raise or lower the signal. In outline:
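Using HepG2 cells bearing transfected cis-reporter constructs, mRNA induction was read after 24 h by fluorescent RT-PCR and capillary electrophoresis, with DMSO defining baseline for gain- or loss-of-signal fits.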

Assay [14] concerns the target Cellular tumor antigen p53 (Homo sapiens) (UniProt P04637). As to the kind of experiment: ATG_p53_CIS: Attagene CIS-FACTORIAL HepG2 Assay for human p53 Transcription Factor (AID 2282994). As to conditions: HepG2 p53 cis-element reporter, Attagene mRNA; actives raise or lower the signal. The method in brief: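 Using HepG2 hepatoma cells carrying cis-acting multiplexed reporters, mRNA induction is detected after a 24 h exposure. Gain- and loss-of-signal responses are fitted relative to DMSO-treated cells.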

The nature of assay [15]: ATG_M_32_TRANS: Attagene TRANS-FACTORIAL HepG2 Assay for M32 Transcription Factor (Internal Marker) (AID 2282984; active = hit-call score of the fitted dose curve at least 0.9, where 1 is the maximum). The note with it: HepG2 Attagene TRANS M32 internal marker reporter. In outline: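 HepG2 cells transiently transfected with multiple GAL4-UAS reporter transcription units, dosed for 24 hours; reporter mRNA quantified by RT-PCR, 6-FAM primer extension, HpaI digestion and capillary electrophoresis. Gain-of-signal fitted versus DMSO baseline; internal background-control marker.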

Assay [16] is described as follows: BSK_3C_TissueFactor: BioMAP Diversity Plus: 3C Assay for Tissue Factor Biomarker Activity (AID 2282997). The note with it: BioMAP 3C HUVEC, tissue factor biomarker readout; actives raise or lower the signal. In outline: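 Values derive from bidirectional curve fitting against DMSO of Tissue Factor ELISA signals, taken 24 h after dosing primary human umbilical vein endothelial cells.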

Assay [17] is described as follows: BSK_3C_uPAR: BioMAP Diversity Plus: 3C Assay for Urokinase-type plasminogen activator receptor (uPAR) Biomarker Activity (AID 2282998). The note with it: BioMAP 3C HUVEC, uPAR biomarker ELISA; actives raise or lower the signal. The method in brief:
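In this endothelial cell-based assay, human umbilical vein primary cells were treated with chemicals and harvested at 24 h. uPAR was quantified using ELISA, with gains or losses fitted relative to DMSO controls.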

Assay [18] is described as follows: BSK_3C_VCAM1: BioMAP Diversity Plus: 3C Assay for Vascular cell adhesion molecule 1 (VCAM1) Biomarker Activity (AID 2282999). As to conditions: BioMAP 3C HUVEC, VCAM1 ELISA, cytokine-stimulated; actives raise or lower the signal. In outline: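 Human umbilical vein endothelial cells were dosed with compound for 24 h, after which cell-surface VCAM-1 was quantified by ELISA. Bidirectional curve fitting used DMSO as negative control and activity baseline.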
(In general: In an ELISA, binding on a coated surface is turned into a signal by an enzyme label.)

Assay [19] is described as follows: BSK_4H_Eotaxin3: BioMAP Diversity Plus: 4H Assay for Eotaxin 3 Biomarker Activity (AID 2283000).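 Note: CCL26 protein level quantified by ELISA in parallel with SRB cytotoxicity check.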 As to conditions: primary human endothelial cells (HUVEC); actives raise or lower the signal. In outline: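 Endothelial primary cells (human umbilical vein) exposed to compound for 24 h. ELISA detection of Eotaxin-3.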

Chain of Cellular tumor antigen p53 (Homo sapiens) (P04637 whole entry, looked up): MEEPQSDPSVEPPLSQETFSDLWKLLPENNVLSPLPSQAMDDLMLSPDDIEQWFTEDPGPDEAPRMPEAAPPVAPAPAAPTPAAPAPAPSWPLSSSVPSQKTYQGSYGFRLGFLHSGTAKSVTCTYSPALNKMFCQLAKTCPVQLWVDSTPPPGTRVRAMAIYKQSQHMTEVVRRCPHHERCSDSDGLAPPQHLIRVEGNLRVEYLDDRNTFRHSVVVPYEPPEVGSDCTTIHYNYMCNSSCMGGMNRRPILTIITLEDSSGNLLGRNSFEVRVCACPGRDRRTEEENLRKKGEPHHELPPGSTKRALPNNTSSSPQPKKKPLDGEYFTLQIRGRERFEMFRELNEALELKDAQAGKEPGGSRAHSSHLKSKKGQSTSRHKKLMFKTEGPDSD
Chain of Myc proto-oncogene protein (Homo sapiens) (P01106 whole entry, looked up): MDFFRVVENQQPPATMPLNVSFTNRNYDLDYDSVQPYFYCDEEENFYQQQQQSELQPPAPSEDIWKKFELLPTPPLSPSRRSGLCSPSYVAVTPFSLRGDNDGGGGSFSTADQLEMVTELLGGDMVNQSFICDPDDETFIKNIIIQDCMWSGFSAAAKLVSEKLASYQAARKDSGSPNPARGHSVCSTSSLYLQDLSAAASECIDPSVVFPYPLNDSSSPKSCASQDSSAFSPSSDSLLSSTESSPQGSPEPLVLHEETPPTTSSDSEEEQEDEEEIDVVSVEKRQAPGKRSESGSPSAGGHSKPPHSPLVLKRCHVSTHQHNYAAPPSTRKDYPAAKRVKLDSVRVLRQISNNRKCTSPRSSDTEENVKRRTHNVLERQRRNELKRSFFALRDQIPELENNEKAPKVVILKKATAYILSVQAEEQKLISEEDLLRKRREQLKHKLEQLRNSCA
Chain of Hepatocyte nuclear factor 4-alpha (Homo sapiens) (P41235 whole entry, looked up, the tested form may be a part): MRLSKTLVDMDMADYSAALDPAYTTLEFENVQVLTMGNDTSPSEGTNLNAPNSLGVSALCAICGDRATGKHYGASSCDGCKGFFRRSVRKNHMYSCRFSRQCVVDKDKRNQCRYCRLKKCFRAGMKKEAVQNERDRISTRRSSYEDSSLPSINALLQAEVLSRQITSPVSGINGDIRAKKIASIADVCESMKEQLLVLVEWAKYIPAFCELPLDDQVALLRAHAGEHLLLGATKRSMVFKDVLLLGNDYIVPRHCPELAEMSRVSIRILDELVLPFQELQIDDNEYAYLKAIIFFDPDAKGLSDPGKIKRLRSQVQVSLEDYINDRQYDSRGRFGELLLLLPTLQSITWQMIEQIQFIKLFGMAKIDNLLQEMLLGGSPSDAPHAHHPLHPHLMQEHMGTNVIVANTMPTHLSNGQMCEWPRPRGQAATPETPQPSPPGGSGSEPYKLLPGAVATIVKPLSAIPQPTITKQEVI
Chain of Nuclear respiratory factor 1 (Homo sapiens) (Q16656 whole entry, looked up): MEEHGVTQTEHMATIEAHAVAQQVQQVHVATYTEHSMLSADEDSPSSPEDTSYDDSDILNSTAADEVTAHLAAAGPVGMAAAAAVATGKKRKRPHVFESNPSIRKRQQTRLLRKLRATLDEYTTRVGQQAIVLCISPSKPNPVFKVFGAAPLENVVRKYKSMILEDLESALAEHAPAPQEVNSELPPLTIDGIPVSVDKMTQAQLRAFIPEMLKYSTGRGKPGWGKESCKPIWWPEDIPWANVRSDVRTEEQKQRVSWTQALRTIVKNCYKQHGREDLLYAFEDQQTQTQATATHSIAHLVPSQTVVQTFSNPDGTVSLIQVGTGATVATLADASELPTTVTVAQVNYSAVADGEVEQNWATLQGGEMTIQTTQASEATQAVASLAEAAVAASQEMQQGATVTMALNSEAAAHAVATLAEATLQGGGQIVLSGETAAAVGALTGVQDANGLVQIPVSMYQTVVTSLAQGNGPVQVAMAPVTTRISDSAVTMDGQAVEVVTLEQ
Chain of Oxysterols receptor LXR-beta (Homo sapiens) (P55055 whole entry, looked up, the tested form may be a part): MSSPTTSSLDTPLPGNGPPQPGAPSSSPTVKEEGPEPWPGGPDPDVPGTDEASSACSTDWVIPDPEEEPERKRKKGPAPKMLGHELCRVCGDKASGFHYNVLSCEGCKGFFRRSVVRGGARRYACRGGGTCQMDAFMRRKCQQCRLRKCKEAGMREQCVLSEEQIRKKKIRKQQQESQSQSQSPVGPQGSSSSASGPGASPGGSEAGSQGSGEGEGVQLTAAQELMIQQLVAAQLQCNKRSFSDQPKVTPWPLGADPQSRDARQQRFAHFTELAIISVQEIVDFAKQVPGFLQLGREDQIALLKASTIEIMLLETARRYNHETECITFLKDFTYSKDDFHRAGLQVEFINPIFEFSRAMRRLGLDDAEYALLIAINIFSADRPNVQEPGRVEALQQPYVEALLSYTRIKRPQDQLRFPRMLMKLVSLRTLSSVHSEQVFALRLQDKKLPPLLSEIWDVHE
Chain of Nuclear receptor subfamily 4 group A member 2 (Homo sapiens) (P43354 whole entry, looked up, the tested form may be a part): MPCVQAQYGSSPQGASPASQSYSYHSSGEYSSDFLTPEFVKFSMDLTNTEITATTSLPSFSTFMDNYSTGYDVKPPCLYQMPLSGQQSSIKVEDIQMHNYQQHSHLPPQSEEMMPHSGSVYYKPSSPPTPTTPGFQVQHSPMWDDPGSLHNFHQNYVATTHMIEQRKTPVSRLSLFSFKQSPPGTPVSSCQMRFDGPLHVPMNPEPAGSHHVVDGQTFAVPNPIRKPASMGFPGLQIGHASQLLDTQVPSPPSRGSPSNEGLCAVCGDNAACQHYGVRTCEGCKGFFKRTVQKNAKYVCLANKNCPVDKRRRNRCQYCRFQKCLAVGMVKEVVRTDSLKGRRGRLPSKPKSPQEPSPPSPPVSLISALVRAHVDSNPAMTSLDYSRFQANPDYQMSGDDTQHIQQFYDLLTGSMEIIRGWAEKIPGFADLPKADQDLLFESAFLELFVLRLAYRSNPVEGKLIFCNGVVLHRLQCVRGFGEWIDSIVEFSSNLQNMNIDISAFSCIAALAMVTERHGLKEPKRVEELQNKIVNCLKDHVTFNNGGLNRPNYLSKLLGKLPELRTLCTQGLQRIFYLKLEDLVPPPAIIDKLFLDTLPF

Consider `CC(CC(C)(C)C)CC(C)(C)CC(C)(C)C` (stereo not drawn), for which the compound was called inactive in [1], in assay [2], in assay [3], in [4], in assay [5] and in assay [6]. For the same compound, the result in assay [7], in assay [8], in assay [9], in [10], in assay [11] and in assay [12] was inactive. In addition, the compound was called inactive in assay [13] and in [14].

Take `CN(C)CCOCCN(C)C`: the compound was classed as inactive in [1], in assay [2], in assay [3], in [15], in assay [7] and in assay [8]. The call in assay [10], in assay [11], in assay [12], in [13] and in assay [14] was inactive.

For `Cc1ccc2sc3cccc(C)c3c2c1`, the compound was classed as inactive in assay [1], in [2], in assay [4], in assay [5], in [7] and in assay [9]. The compound was classed as inactive in assay [10], in assay [11], in assay [12], in [13] and in assay [14].

What is called AC50 is the concentration giving half of the maximal activity seen. On to `C=CC(=O)OCCn1c(=O)n(CCOC(=O)C=C)c(=O)n(CCOC(=O)C=C)c1=O`, for which the outcome in [1], in assay [2], in assay [3], in assay [4], in assay [5] and in assay [15] was inactive. Moreover, the outcome in assay [7], in assay [8], in assay [9] and in assay [10] was inactive. The concentration at half-maximal activity (AC50) is 0.811 µM (active) in [12] and 8.38 µM (active) in [13].

Regarding `Nc1cc([N+](=O)[O-])ccc1Cl`, the outcome in assay [1], in [2], in assay [5], in assay [15], in assay [7] and in assay [8] was inactive. Besides, the compound was called inactive in assay [9], in [10], in assay [11], in assay [13], in [16] and in assay [17]. In addition, the outcome in [18] and in assay [19] was inactive. In assay [12], the AC50 is 62.5 µM (active).
